According to PubChem BioAssay (Tox21):
Records with an inconclusive call do not appear. Activity calls are given as the source filed them. Unless noted, the call rests on the fitted dose curve; in most records, active means well fitted curve in the direction sought with a large enough effect in the repeat runs; inconclusive means weak or mixed curves; inactive means no such curve, though single readings can be large; an effect the other way counts as inactive or inconclusive.

Tests used:
[1] = qHTS assay to identify small molecule antagonists of the estrogen related receptor (ERR) signaling pathway (AID 1224819;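 further: luminescence from an ERR-driven luciferase reporter measured with One-Glo reagent; series mostly up to about 46 µM; nearly all actives have a fitted effect of over 50% in size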)
How it was run: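 ERR reporter cells were plated at 2,000 cells/well and left 6 h at 37 C/5% CO2 before pin-tool transfer of compounds in DMSO. After 18 h at 37 C, One-Glo was added and luminescence was read 30 min later at room temperature.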

[2] = qHTS assay to identify small molecule agonists of the estrogen related receptor (ERR) signaling pathway (AID 1224820)
How it was run: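 An ERR cell line provided by NTP was seeded at 2,000 cells per well and allowed to settle for 6 h before compounds in DMSO were added. After 18 h at 37 C, luciferase activity was measured by One-Glo luminescence.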

[3] = qHTS assay to identify small molecule antagonists of the estrogen related receptor signaling pathway with the pleiotropic PPARgamma coactivator (PGC) cell viability counter screen (AID 1224822;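 further: series mostly up to about 46 µM; viability read after 17.5 h compound exposure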)
How it was run: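 Viable cell signal (CellTiter-Fluor, 30 min, 37 C/5% CO2) was measured in PGC/ERR cells after a 17.5 h compound incubation.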

[4] = qHTS assay to identify small molecule agonists of the estrogen related receptor signaling pathway with the pleiotropic PPARgamma coactivator (PGC) (AID 1224823)
How it was run: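 Compounds dissolved in DMSO are added by pin tool to PGC/ERR cells that have settled for 6 h, and incubation continues 18 h at 37 C. Reporter output is measured as One-Glo luminescence.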

[5] = qHTS assay to identify small molecule antagonists of the estrogen related receptor (ERR) signaling pathway - cell viability counter screen (AID 1224818);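 further: series mostly up to about 46 µM; viability measured after 17.5 h of compound exposure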
How it was run: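 Cytotoxicity check run alongside the ERR antagonist screen: cells exposed to test compounds 17.5 h at 37 C, viability taken as CellTiter-Fluor fluorescence intensity.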

[6] = test system: estrogen-related receptor alpha (ERRalpha) with PGC-1alpha coactivator, human; assay: qHTS assay to identify small molecule antagonists of the estrogen related receptor signaling pathway with the pleiotropic PPARgamma coactivator (PGC) (AID 1224821; calls by dose curve;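 further: series mostly up to about 46 µM; lower luminescence signal means antagonism of PGC/ERR signalling; nearly all actives have a fitted effect of over 50% in size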)
How it was run: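 A PGC/ERR cell line supplied by NTP is seeded, allowed 6 h at 37 C, and treated with test compounds in DMSO for 18 h. Signal is then measured as luciferase luminescence using One-Glo.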

Measured: Potency

CP(=O)(O)C1=CCNCC1
inactive: [1] | [2] | [3] | [4]

Cc1o[nH]c(=O)c1CC(N)C(=O)O (stereo not given)
inactive: [5] | [3]

O=c1ccc2[nH]cc(C3=CCNCC3)c2[nH]1
inactive: [1] | [2] | [6] | [3] | [4]

NC(Cc1cc(O)c(O)cc1O)C(=O)O (stereo not given)
inactive: [5] | [6] | [3] | [4]

O=C(NC1CN2CCC1CC2)c1cc2ccoc2cn1 (stereo not given)
inactive: [5] | [3]

C[N+]1(C)C2CC(OC(=O)[C@H](CO)c3ccccc3)CC1C1OC12 (stereo not given in full)
inactive: [5] | [3]

CCCC[N+]1(C)C2CC(OC(=O)[C@H](CO)c3ccccc3)CC1C1OC12 (stereo not given in full)
inactive: [5] | [3]

O=[N+]([O-])c1cc(O)c(O)c([N+](=O)[O-])c1
inactive: [1] | [2] | [6] | [4]

Oc1ccc2c3c1O[C@H]1c4oc5ccccc5c4C[C@@]4(O)C(C2)N(CC2CC2)CCC314 (stereo not given in full)
inactive: [5] | [2] | [6] | [3] | [4]

CC(C)CC(NP(=O)(O)O[C@@H]1O[C@@H](C)[C@H](O)[C@@H](O)[C@H]1O)C(=O)NC(Cc1c[nH]c2ccccc12)C(=O)O (stereo not given in full)
inactive: [1] | [2] | [6] | [3] | [4]
